From the supplement of paper PMC6992640
Structures can show the parent of a compound that is named as a salt. ± gives the standard deviation of the averaged measurements.

Key:
Experiment in all cases: cell viability (% of vehicle); higher = less cytotoxic
Conditions in all cases: 10 µM; 72 h
[1] = system: HCI01 (cells of a triple-negative basal-like breast cancer xenograft)
[2] = system: HCI03 (cells of an ER-positive luminal breast cancer xenograft)
[3] = system: HCI09 (cells of a triple-negative luminal androgen receptor type breast cancer xenograft)
[4] = system: HCI11 (cells of an ER-positive luminal breast cancer xenograft)
[5] = system: HCI13 (cells of an ER-positive luminal breast cancer xenograft)
[6] = system: HCI16 (cells of a triple-negative basal-like breast cancer xenograft)
[7] = system: UCD52 (cells of a triple-negative basal-like breast cancer xenograft)
[8] = system: WHIM2 (cells of a triple-negative basal-like breast cancer xenograft)
[9] = system: WHIM30 (cells of a triple-negative basal-like breast cancer xenograft)
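Also: PDX cells carrying CMV promoter-driven luciferase, viability read as total photon flux per second by IVIS imaging following D-luciferin, vehicle control 0.1% DMSO.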

| Structure (SMILES) | cell viability [1] | cell viability [2] | cell viability [3] | cell viability [4] | cell viability [5] | cell viability [6] | cell viability [7] | cell viability [8] | cell viability [9] |
| --- | --- | --- | --- | --- | --- | --- | --- | --- | --- |
| O=C(O)c1ccc2ccccc2c1O.OCc1cc(C(O)CNCCCCCCOCCCCc2ccccc2)ccc1O (centres undefined) [Salmeterol xinafoate] | 86 ± 1.1 | 92.5 | 57.3 ± 8 | 75.2 | 88.6 ± 9.6 | 76.1 | 62.1 ± 0.9 | 66.7 ± 13 | 107 ± 20 |
| Clc1ccc(C(c2ccccc2Cl)C(Cl)Cl)cc1 (centres undefined) [Mitotane (Lsodren)] | 127 ± 3.6 | 112 | 148 ± 59 | 107 | 91.2 ± 3.4 | 121 | 97.871 ± 0.035 | 96.3 ± 24 | 142 ± 11 |
| C=C[C@]1(C)C[C@@H](OC(=O)CSC(C)(C)CNC(=O)[C@H](N)C(C)C)[C@]2(C)[C@H](C)CC[C@]3(CCC(=O)[C@H]32)[C@@H](C)[C@@H]1O [Valnemulin HCl] | 90.1 ± 7.2 | 107 | 66 ± 3.6 | 91.8 | 63.2 ± 0.68 | 120 | 78.3 ± 4.9 | 102 ± 20 | 114 ± 3 |
| CN(C)CCCN1c2ccccc2CCc2ccc(Cl)cc21.Cl [Clomipramine HCl] | 102 ± 22 | 108 | 74.2 ± 2.6 | 69.7 | 88.4 ± 10 | 88.4 | 61.1 ± 1.7 | 58 ± 1.1 | 94.4 ± 13 |
| C[N+](C)(C)CCO.[Cl-] [Choline Chloride] | 135 ± 42 | 120 | 89.2 ± 11 | 78.8 | 73.78 ± 0.7 | 116 | 85.6 ± 10 | 105 ± 17 | 101 ± 3.5 |
| CC(C)NCC(O)COc1ccc(COCCOC(C)C)cc1.O=C(O)C=CC(=O)O (centres undefined) [Bisoprolol fumarate] | 129.4 ± 0.93 | 129 | 102 ± 30 | 113 | 93.1 ± 1.1 | 96.1 | 86.1 ± 8.9 | 93.9 ± 16 | 120 ± 2.5 |
| CCCC(=O)OCOC(=O)C1=C(C)NC(C)=C(C(=O)OC)C1c1cccc(Cl)c1Cl (centres undefined) [Clevidipine Butyrate] | 106.5 ± 0.58 | 126 | 104 ± 19 | 112 | 105 ± 6.6 | 88.1 | 92.2 ± 1.5 | 100 ± 6.3 | 91 ± 2.4 |
| NC(=O)N1CCC(CC(=O)N2CCC(C3c4ncc(Br)cc4CCc4cc(Cl)cc(Br)c43)CC2)CC1 (centres undefined) [Lonafarnib] | 72.5 ± 68 | 121 | 12.8 ± 2.5 | 163 | 43.2 ± 17 | 170 |  | 126 ± 12 | 115 ± 7.2 |
| Cc1cc(C2CCCCC2)n(O)c(=O)c1 [Ciclopirox] | 93 ± 59 | 67.7 | 26.8 ± 3.4 | 51.7 | 73.9 ± 3.7 | 117 | 92.7 ± 3.6 |  | 94.5 ± 12 |
| CC(=O)[N-]S(=O)(=O)c1ccc(N)cc1.[Na+] [Sulfacetamide Sodium] | 98.2 ± 1.3 | 86.1 | 87.3 ± 15 | 104 | 96.8 ± 5.9 | 79.7 | 72.9 ± 1.1 | 85.757 ± 0.01 | 109 ± 3.1 |
| CC(C)C(N)C(=O)OCC(CO)OCn1cnc2c(=O)nc(N)[nH]c21.Cl (centres undefined) [Valganciclovir HCl] | 96.1 ± 5.7 | 104 | 90 ± 24 | 90.6 | 55.1 ± 2 | 111 | 120 ± 38 | 111 ± 28 | 138 ± 13 |
| CC(=O)N=c1sc(S(N)(=O)=O)nn1C [Methazolamide] | 103 ± 7.7 | 114 | 92.5 ± 21 | 119 | 119 ± 9.3 | 122 | 93.9 ± 16 | 94.6 ± 3.6 | 97.7 ± 1.2 |
| CNCc1ccc(-c2[nH]c3cc(F)cc4c3c2CCNC4=O)cc1.O=P(O)(O)O | 161.1 ± 0.84 | 104 | 76 ± 12 | 85.9 | 145 ± 9.1 |  | 126 ± 39 | 173 ± 26 |  |
| Nc1nc(Cl)nc2c1ncn2C1OC(CO)C(O)C1F (centres undefined) [Clofarabine] | 162.3 ± 0.47 | 175 | 141 ± 70 | 126 | 180 ± 11 | 92.9 | 143 ± 24 |  | 128.5 ± 0.14 |
| O=C(Nc1c(Cl)cncc1Cl)c1ccc(OC(F)F)c(OCC2CC2)c1 [Roflumilast] | 150 ± 8.4 | 145 | 118 ± 55 | 124 |  | 196 | 119 ± 10 | 104 ± 15 | 151 ± 5.7 |
| CC(=O)OC1(C(C)=O)CCC2C3C=C(C)C4=CC(=O)CCC4(C)C3CCC21C (centres undefined) [Megestrol Acetate] | 112 ± 6.4 | 121 | 106 ± 10 | 91.8 |  | 102 | 103 ± 16 | 93.7 ± 14 | 127.9 ± 0.7 |
| CCC(=O)OC1(C(=O)CCl)C(C)CC2C3CCC4=CC(=O)C=CC4(C)C3(F)C(O)CC21C (centres undefined) [Clobetasol propionate] | 116 ± 22 | 125 | 116 ± 54 | 132 |  | 196 | 142 ± 10 | 91 ± 25 |  |
| Cc1onc(-c2ccccc2Cl)c1C(=O)NC1C(=O)N2C1SC(C)(C)C2C(=O)[O-].O.[Na+] (centres undefined) [Cloxacillin Sodium] | 141 ± 32 | 176 | 161 ± 95 | 134 | 191 ± 2.4 |  | 154 ± 38 | 132 ± 37 | 199 ± 20 |

| Structure (SMILES) | cell viability [1] | cell viability [2] | cell viability [3] | cell viability [4] | cell viability [5] | cell viability [6] | cell viability [7] | cell viability [8] | cell viability [9] |
| --- | --- | --- | --- | --- | --- | --- | --- | --- | --- |
| Cc1onc(-c2ccccc2)c1C(=O)NC1C(=O)N2C1SC(C)(C)C2C(=O)[O-].O.[Na+] (centres undefined) [Oxacillin sodium monohydrate] | 114 ± 12 | 150 | 116 ± 24 | 110 |  | 127 | 105 ± 5 | 91 ± 13 | 168 ± 8.6 |
| Cl.O=C(CCCN1CCC(O)(c2ccc(Cl)cc2)CC1)c1ccc(F)cc1 [Haloperidol hydrochloride] | 114 ± 14 | 99.6 | 103 ± 31 | 106 |  | 127 | 63.4 ± 4.9 | 114 ± 6.5 | 60.2 ± 8.8 |
| CO[C@H]1C(=O)[C@]2(C)[C@@H](OC)C[C@H]3OC[C@@]3(OC(C)=O)[C@H]2[C@H](OC(=O)c2ccccc2)[C@]2(O)C[C@H](OC(=O)[C@H](O)[C@@H](NC(=O)OC(C)(C)C)c3ccccc3)C(C)=C1C2(C)C [Cabazitaxel] | 78.1 ± 51 | 113 | 66.2 ± 5.4 | 89.2 | 106 ± 5.1 |  | 70.3 ± 4.9 | 72 ± 11 | 107 ± 4.8 |
| Cl.N=C(N=C(N)N)N1CCOCC1 [Moroxydine HCl] | 91.5 ± 36 | 114 | 92.5 ± 3.5 | 89.2 |  | 138 | 87.98 ± 0.46 | 70.25 ± 0.58 | 164.7 ± 0.024 |
| C#C[C@]1(O)CC[C@H]2[C@@H]3CCC4=CC(=O)CC[C@@H]4[C@H]3C(=C)C[C@@]21CC [Etonogestrel] | 109 ± 47 | 135 | 102 ± 13 | 86.3 |  | 145 | 116 ± 14 | 112 ± 30 | 146 ± 16 |
| C#CC1(O)CCC2C3CCc4cc(O)ccc4C3CCC21C (centres undefined) [Ethinyl Estradiol] | 107 ± 7.8 | 119 | 103 ± 15 | 102 |  | 93.3 | 84 ± 3.5 | 107 ± 25 | 109 ± 21 |
| CCC1C(=O)N(C)c2cnc(Nc3ccc(C(=O)NC4CCC(N5CCN(CC6CC6)CC5)CC4)cc3OC)nc2N1C(C)C (centres undefined) [BI6727 (Volasertib)] | 82.6 ± 50 | 85.1 | 26.4 ± 0.95 | 115 | 84.6 ± 29 |  | 116 ± 4.4 | 43.5 ± 8.7 | 176.9 ± 1.6 |
| CC(NCCc1ccc(O)cc1)C(O)c1ccc(O)cc1.Cl (centres undefined) [Ritodrine HCl] | 111 ± 11 | 116 | 101 ± 21 | 106 |  | 111 | 86.3 ± 4.5 | 97.8 ± 37 | 111 ± 4.8 |
| NCCc1cnc[nH]1.O=P(O)(O)O.O=P(O)(O)O [Histamine Phosphate] | 117 ± 18 | 117 | 95.2 ± 15 | 98.4 |  | 131 | 99.9 ± 17 | 98.8 ± 4.3 | 149 ± 14 |
| CCN(CC)CC#CCOC(=O)C(O)(c1ccccc1)C1CCCCC1.Cl (centres undefined) [Oxybutynin chloride] | 175 ± 51 | 170 | 139 ± 59 | 140 |  | 178 | 109 ± 10 | 166 ± 20 | 85.9 ± 14 |
| CC(C)(C#N)c1cc(Cn2cncn2)cc(C(C)(C)C#N)c1 [Anastrozole] | 160 ± 20 | 149 | 108 ± 23 | 120 |  | 120 | 111 ± 11 | 132 ± 22 | 124.2 ± 0.85 |
| CO[C@@]1(NC(=O)[C@H](C(=O)[O-])c2ccc(O)cc2)C(=O)N2C(C(=O)[O-])=C(CSc3nnnn3C)CO[C@@H]21.[Na+].[Na+] [Moxalactam (sodium salt)] | 116 ± 30 | 120 | 108 ± 3.6 | 66.4 |  | 148 | 144 ± 7 | 92.8 ± 6.9 | 126 ± 2.9 |
| COc1ccccc1OCC(O)CO (centres undefined) [Guaifensin] | 108 ± 4.8 | 131 | 112 ± 21 | 102 |  | 117 | 91.7 ± 1 | 95 ± 18 | 141 ± 10 |
| O=C(NS(=O)(=O)c1ccc(Br)s1)c1ccc(Cl)cc1Cl [Tasisulam] | 183 ± 32 | 126 | 84.1 ± 17 | 148 | 158 ± 6 |  | 115 ± 25 | 167 ± 16 | 172 ± 15 |
| CCCN(CCC)S(=O)(=O)c1ccc(C(=O)O)cc1 [Probenecid] | 102 ± 37 | 142 | 125 ± 6.3 | 94.6 |  | 145 | 113 ± 6.4 | 92.7 ± 6.9 | 155 ± 8.7 |
| Cc1cc(Nc2cc(CN3CCOCC3)c3nc(C)c(Cc4ccc(Cl)cc4F)n3n2)n[nH]1 | 142 ± 56 | 116 | 64.3 ± 15 | 196 |  | 199 | 103 ± 19 |  |  |
| NS(=O)(=O)c1cc2c(cc1Cl)NCNS2(=O)=O [Hydrochlorothiazide] | 95 ± 30 | 106 | 134 ± 72 | 92.7 |  | 177 | 105 ± 3 | 101 ± 3.8 | 139 ± 11 |
| Cl.O=C1NCC2(CCN(CCc3ccccc3)CC2)O1 [Fenspiride HCl] | 118 ± 42 | 126 | 101 ± 14 | 98.4 |  | 104 | 99.1 ± 6.4 | 98.1 ± 4.1 | 93.8 ± 14 |
